Experimental data reported in paper PMC7862700, “An all-to-all approach to the identification of sequence-specific readers for epigenetic DNA modifications on cytosine”.

Assays:
Test in all cases: DAPPL (digital affinity profiling via proximity ligation, sequencing); 10 mM Tris-HCl pH 7.5, 50 mM NaCl, 1 mM DTT, 4% glycerol, room temperature, 30 min; GST-TFs on glutathione beads, 16-mer random dsDNA library, 0.1% formaldehyde crosslink after washing; high values mean tight binding
FEV = biological target: T1, FEV (Homo sapiens, UniProt Q99581 1-238); details: protein: recombinant; tags: N-terminal GST; dsDNA, one strand shown
T1 sequence: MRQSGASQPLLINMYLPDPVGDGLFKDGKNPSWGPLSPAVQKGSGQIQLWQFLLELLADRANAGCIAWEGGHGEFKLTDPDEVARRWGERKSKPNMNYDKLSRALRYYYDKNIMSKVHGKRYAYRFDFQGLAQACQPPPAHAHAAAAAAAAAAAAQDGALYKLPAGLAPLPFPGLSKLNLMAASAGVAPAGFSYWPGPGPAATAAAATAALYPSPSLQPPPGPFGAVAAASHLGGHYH
Method in brief: (§1)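 After expression in yeast as GST fusions, human transcription factors were bound to glutathione beads, DNA-barcoded and mixed with a tag-only sample. The pools were incubated with 200 nmole of a 16-mer random double-stranded DNA library in Tris/NaCl/DTT/glycerol buffer (30 min, room temperature), washed and crosslinked with 0.1% formaldehyde. Proximity ligation with BsaI/T4 ligase ran for 1 h at 37 °C, before PCR amplification and sequencing on an Illumina NextSeq500. Binding signal is a hexamer's read frequency for a factor divided by its frequency for the tag-only sample.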

ETV5 = ETV5 (Homo sapiens, UniProt P41161 1-510); details: protein: recombinant; tags: N-terminal GST; dsDNA, one strand shown
Method in brief: as §1

HSF1 = HSF1 (Homo sapiens, UniProt Q00613 1-529); details: protein: recombinant; tags: N-terminal GST; chain copies: 3; dsDNA, one strand shown
Method in brief: as §1

SPIC = biological target: T2, SPIC (Homo sapiens, UniProt Q8N5J4 1-248); details: protein: recombinant; tags: N-terminal GST; dsDNA, one strand shown
T2 sequence: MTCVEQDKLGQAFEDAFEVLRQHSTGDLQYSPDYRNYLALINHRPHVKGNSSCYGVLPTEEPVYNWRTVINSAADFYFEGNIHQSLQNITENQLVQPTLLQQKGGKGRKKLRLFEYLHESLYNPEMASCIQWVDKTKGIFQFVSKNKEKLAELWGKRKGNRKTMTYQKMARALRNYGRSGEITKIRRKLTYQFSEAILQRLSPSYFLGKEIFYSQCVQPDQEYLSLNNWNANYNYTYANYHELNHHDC
Method in brief: as §1

ELF4 = ELF4 (Homo sapiens, UniProt Q99607 1-663); details: protein: recombinant; tags: N-terminal GST; dsDNA, one strand shown
Method in brief: as §1

ELK4 = biological target: T3, ELK4 (Homo sapiens, UniProt P28324-2 1-405); details: protein: recombinant; tags: N-terminal GST; dsDNA, one strand shown
T3 sequence: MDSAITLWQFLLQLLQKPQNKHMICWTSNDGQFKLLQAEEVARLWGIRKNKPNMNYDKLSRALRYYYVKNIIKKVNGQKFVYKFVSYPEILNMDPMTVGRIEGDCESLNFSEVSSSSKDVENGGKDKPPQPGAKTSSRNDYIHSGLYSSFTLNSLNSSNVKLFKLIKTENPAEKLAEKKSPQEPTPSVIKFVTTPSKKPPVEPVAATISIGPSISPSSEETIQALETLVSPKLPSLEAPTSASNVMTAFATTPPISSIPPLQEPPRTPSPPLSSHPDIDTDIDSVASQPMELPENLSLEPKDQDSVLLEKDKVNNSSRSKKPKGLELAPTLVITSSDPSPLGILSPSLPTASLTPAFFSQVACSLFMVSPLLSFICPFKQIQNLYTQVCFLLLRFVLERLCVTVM
Method in brief: as §1

ETV2 = biological target: T4, ETV2 (Homo sapiens, UniProt O00321 1-342); details: protein: recombinant; tags: N-terminal GST; dsDNA, one strand shown
T4 sequence: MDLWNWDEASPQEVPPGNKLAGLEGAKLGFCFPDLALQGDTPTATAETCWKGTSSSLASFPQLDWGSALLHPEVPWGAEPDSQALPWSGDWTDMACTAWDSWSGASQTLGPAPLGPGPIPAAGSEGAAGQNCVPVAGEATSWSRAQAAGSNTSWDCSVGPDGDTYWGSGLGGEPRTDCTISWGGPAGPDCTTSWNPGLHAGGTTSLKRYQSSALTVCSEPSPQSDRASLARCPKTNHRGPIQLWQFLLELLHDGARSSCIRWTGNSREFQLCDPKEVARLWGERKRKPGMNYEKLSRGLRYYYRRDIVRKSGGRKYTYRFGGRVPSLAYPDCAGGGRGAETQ
Method in brief: as §1

ELF3 = biological target: T5, ELF3 (Homo sapiens, UniProt P78545 1-371); details: protein: recombinant; tags: N-terminal GST; dsDNA, one strand shown
T5 sequence: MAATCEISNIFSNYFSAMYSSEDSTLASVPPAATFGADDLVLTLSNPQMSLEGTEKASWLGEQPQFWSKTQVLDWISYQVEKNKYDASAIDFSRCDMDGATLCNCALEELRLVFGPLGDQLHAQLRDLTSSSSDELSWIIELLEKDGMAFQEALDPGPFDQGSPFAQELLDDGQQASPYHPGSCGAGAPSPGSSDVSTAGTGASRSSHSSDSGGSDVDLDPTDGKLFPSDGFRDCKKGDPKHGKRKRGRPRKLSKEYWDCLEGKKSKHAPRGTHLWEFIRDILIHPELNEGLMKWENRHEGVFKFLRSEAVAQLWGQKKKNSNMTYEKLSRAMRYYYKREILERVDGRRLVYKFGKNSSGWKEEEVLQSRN
Method in brief: as §1

CRX = CRX (Homo sapiens, UniProt O43186 1-299); details: protein: recombinant; tags: N-terminal GST; dsDNA, one strand shown
Method in brief: as §1

ETV1 = ETV1 (Homo sapiens, UniProt P50549 1-477); details: protein: recombinant; tags: N-terminal GST; dsDNA, one strand shown
Method in brief: as §1

ERF = biological target: T6, ERF (Homo sapiens, UniProt P50548 1-548); details: protein: recombinant; tags: N-terminal GST; dsDNA, one strand shown
T6 sequence: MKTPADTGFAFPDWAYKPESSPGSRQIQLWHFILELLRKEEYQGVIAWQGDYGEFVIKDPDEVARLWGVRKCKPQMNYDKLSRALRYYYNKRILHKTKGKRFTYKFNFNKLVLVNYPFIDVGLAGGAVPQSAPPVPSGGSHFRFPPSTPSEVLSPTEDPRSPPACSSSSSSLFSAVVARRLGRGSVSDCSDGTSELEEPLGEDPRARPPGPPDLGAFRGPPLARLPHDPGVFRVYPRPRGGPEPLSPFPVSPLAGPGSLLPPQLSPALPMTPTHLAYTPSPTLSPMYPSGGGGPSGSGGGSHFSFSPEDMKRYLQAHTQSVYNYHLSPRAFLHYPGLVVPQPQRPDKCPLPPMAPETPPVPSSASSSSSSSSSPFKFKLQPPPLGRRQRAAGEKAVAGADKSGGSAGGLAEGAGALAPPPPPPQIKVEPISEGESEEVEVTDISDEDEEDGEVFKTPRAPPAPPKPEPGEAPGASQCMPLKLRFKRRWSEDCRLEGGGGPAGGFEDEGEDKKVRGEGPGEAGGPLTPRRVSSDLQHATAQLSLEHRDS
Method in brief: as §1

ETV3L = biological target: T7, ETV3L (Homo sapiens, UniProt Q6ZN32 1-361); details: protein: recombinant; tags: N-terminal GST; dsDNA, one strand shown
T7 sequence: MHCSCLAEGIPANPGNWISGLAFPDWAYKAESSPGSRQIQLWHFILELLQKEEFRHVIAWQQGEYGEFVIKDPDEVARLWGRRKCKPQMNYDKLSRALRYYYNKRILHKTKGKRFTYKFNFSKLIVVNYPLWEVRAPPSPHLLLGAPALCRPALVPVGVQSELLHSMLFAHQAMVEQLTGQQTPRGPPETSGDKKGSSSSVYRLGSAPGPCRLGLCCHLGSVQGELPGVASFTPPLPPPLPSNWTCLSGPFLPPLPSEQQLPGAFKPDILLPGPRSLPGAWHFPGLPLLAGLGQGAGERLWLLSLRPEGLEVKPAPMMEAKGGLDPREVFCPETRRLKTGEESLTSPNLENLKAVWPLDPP
Method in brief: as §1

ETS2 = biological target: T8, ETS2 (Homo sapiens, UniProt P15036 1-469); details: protein: recombinant; tags: N-terminal GST; dsDNA, one strand shown
T8 sequence: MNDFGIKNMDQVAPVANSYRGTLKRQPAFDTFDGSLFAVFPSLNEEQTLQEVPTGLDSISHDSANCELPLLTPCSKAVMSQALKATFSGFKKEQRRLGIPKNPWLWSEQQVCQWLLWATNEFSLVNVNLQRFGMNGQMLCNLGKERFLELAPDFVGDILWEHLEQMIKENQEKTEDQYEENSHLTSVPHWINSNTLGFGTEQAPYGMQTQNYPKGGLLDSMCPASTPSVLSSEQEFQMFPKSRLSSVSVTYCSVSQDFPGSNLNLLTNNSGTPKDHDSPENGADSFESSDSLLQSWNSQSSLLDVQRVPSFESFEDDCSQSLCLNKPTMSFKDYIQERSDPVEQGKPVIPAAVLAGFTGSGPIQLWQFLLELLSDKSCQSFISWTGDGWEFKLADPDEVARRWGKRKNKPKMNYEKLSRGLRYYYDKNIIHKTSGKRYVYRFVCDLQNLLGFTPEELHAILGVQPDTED
Method in brief: as §1

SPDEF = biological target: T9, SPDEF (Homo sapiens, UniProt O95238 1-335); details: protein: recombinant; tags: N-terminal GST; dsDNA, one strand shown
T9 sequence: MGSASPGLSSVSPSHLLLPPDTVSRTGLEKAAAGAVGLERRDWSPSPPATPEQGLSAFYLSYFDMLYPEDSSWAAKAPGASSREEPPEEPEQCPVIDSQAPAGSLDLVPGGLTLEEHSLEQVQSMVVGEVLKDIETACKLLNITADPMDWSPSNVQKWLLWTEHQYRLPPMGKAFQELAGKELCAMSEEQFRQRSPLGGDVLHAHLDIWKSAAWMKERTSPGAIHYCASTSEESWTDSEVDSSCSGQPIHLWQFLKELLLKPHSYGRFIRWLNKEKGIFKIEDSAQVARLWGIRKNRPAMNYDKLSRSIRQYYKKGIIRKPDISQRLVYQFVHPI
Method in brief: as §1

ETV7 = biological target: T10, ETV7 (Homo sapiens, UniProt Q9Y603 1-341); details: protein: recombinant; tags: N-terminal GST; dsDNA, one strand shown
T10 sequence: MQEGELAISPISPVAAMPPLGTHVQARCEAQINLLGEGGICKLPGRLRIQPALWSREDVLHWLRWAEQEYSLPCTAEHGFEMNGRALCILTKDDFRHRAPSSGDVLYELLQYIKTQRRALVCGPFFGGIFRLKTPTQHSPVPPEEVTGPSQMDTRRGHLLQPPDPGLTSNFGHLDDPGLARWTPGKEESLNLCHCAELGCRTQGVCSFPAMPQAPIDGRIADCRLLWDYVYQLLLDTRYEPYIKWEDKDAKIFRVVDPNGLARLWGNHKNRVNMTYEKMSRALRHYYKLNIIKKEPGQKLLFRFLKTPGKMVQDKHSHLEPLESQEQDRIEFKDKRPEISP
Method in brief: as §1

ELF5 = biological target: T11, ELF5 (Homo sapiens, UniProt Q9UKW6-2 1-255); details: protein: recombinant; tags: N-terminal GST; dsDNA, one strand shown
T11 sequence: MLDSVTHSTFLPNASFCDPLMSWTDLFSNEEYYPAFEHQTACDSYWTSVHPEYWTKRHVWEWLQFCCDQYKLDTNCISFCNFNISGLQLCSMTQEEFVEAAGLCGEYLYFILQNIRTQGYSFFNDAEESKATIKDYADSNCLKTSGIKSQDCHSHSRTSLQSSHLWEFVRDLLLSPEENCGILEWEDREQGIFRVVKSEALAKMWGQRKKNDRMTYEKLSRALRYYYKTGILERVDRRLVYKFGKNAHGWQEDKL
Method in brief: as §1

ETV3 = biological target: T12, ETV3 (Homo sapiens, UniProt P41162-2 1-143); details: protein: recombinant; tags: N-terminal GST; dsDNA, one strand shown
T12 sequence: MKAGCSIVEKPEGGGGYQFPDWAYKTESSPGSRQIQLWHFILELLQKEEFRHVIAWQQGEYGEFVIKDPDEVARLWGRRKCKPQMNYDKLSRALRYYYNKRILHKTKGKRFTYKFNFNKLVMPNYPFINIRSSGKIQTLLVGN
Method in brief: as §1

ETV6 = ETV6 (Homo sapiens, UniProt P41212 1-452); details: protein: recombinant; tags: N-terminal GST; dsDNA, one strand shown
Method in brief: as §1

ETV5, sequence (P41161 whole entry): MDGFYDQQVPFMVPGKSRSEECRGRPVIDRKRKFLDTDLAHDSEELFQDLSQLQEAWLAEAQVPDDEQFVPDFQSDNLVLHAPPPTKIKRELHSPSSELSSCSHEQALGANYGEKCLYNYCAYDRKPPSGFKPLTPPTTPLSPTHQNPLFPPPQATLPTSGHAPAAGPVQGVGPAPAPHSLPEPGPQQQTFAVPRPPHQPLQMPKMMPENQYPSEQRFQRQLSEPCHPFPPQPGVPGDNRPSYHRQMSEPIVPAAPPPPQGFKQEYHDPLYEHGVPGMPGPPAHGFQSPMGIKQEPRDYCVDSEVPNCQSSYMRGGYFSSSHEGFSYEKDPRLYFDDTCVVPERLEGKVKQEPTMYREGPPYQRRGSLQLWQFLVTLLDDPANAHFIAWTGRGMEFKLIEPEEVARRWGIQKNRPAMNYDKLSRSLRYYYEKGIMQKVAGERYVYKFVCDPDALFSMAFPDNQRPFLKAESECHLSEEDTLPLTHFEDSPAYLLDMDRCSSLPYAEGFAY
HSF1, sequence (Q00613 whole entry): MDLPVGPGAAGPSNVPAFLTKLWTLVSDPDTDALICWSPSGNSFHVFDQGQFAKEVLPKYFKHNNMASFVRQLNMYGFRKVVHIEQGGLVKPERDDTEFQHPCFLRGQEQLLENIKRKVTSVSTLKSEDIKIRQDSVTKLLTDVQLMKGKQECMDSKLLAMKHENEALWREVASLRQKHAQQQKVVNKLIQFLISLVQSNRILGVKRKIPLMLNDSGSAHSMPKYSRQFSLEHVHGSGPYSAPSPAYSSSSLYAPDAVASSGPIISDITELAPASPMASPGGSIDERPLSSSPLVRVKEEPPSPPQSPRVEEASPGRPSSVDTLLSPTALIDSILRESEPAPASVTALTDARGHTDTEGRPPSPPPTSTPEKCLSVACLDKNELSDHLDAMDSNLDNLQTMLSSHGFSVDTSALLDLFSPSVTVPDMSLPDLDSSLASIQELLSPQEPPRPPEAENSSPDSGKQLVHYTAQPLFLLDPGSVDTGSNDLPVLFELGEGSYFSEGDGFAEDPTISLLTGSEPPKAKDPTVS
CRX, sequence (O43186 whole entry): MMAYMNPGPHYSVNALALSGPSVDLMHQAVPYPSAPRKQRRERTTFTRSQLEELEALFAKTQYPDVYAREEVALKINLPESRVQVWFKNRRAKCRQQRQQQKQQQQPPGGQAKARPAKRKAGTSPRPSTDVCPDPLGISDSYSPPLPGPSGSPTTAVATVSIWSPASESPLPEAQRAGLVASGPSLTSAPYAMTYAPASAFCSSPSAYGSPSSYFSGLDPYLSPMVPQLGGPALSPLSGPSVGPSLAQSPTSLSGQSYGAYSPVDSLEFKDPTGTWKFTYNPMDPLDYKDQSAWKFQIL
ELF4, sequence (Q99607 whole entry): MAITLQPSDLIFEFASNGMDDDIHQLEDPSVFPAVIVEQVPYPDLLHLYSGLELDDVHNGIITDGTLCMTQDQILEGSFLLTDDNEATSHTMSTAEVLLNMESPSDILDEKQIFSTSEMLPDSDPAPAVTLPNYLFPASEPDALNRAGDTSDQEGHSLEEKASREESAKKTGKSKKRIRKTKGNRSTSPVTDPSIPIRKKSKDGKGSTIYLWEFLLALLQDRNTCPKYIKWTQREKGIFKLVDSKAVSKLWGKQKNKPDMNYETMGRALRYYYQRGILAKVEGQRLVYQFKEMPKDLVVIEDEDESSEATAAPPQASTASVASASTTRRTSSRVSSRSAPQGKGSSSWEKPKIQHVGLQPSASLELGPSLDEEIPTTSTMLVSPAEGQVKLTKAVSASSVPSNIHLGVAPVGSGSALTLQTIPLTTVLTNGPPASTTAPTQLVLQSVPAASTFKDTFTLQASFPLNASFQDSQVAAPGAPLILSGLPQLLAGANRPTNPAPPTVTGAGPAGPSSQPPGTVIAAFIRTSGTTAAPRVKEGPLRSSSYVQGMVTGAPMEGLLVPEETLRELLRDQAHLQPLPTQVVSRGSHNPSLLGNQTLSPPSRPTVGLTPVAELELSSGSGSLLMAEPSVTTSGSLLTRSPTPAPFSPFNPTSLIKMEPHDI
ETV6, sequence (P41212 whole entry): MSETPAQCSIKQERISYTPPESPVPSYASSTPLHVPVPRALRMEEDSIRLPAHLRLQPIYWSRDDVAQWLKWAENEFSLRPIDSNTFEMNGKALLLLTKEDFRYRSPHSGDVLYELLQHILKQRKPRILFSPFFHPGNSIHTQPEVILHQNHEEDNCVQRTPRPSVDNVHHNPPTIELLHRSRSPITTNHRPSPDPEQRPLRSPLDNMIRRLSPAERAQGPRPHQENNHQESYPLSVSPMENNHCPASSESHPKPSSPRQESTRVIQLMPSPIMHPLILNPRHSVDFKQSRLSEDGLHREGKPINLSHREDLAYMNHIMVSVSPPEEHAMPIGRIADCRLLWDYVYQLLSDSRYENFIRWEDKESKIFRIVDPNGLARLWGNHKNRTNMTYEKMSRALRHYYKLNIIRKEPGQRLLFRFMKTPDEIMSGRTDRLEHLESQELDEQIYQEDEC
ETV1, sequence (P50549 whole entry): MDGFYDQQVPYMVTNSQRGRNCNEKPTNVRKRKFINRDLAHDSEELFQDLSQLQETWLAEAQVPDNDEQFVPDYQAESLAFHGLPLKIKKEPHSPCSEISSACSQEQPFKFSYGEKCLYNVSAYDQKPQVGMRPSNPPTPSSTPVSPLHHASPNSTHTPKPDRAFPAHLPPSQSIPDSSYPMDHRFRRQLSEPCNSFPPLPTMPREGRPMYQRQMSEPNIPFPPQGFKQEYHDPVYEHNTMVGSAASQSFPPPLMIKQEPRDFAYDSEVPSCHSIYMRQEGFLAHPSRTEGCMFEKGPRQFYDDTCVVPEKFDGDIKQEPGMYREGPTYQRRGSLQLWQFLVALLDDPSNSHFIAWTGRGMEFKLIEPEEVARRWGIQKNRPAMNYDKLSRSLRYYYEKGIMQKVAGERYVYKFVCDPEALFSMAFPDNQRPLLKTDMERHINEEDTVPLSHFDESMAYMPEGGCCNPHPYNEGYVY

For GATTAC, the binding signal (FEV) was 1.05 fold enrichment (6-mer frequency, TF over GST control), the binding signal (ETV5) was 1.06 fold enrichment (6-mer frequency, TF over GST control) and the binding signal (HSF1) was 2.08 fold enrichment (6-mer frequency, TF over GST control). The binding signal (SPIC) was 1.13 fold enrichment (6-mer frequency, TF over GST control), the binding signal (ELF4) was 1.08 fold enrichment (6-mer frequency, TF over GST control) and the binding signal (ELK4) was 1.23 fold enrichment (6-mer frequency, TF over GST control). For the same sequence, the binding signal (ETV2) was 1.1 fold enrichment (6-mer frequency, TF over GST control), the binding signal (ELF3) was 1.04 fold enrichment (6-mer frequency, TF over GST control) and the binding signal (CRX) was 3.27 fold enrichment (6-mer frequency, TF over GST control). The binding signal (ETV1) was 1.1 fold enrichment (6-mer frequency, TF over GST control), the binding signal (ERF) was 1.13 fold enrichment (6-mer frequency, TF over GST control) and the binding signal (ETV3L) was 1.07 fold enrichment (6-mer frequency, TF over GST control). For the same sequence, the binding signal (ETS2) was 1.1 fold enrichment (6-mer frequency, TF over GST control), the binding signal (SPDEF) was 1.13 fold enrichment (6-mer frequency, TF over GST control) and the binding signal (ETV7) was 1.08 fold enrichment (6-mer frequency, TF over GST control). For the same sequence, the binding signal (ELF5) was 1.11 fold enrichment (6-mer frequency, TF over GST control), the binding signal (ETV3) was 1.07 fold enrichment (6-mer frequency, TF over GST control) and the binding signal (ETV6) was 1.13 fold enrichment (6-mer frequency, TF over GST control).
